High-throughput results: PubChem BioAssay, National Center for Advancing Translational Sciences (NCATS)
An excerpt weighted towards active compounds, which were near 6.5% of everything screened.
Giardia kill – Small Molecules that selectively kill Giardia lamblia: qHTS; Giardia lamblia trophozoite viability; 340,000 tested, 0.15% active; activity change, % at 7.66 µM, hits read low; in the data active = activity change below about -80%; inconclusive = between about -30% and that limit;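 note: parasites exposed to compound for two days anaerobically before the ATP read; % is set by controls: 0 for no effect and ±100 for the full control effect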
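Trophozoites 100 cells/well + cpd; 48 hrs, 37 deg C, anaerobic. ATPLite 1-Step added, 15-30 min RT, luminescence read (ATP-based viability).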
HepG2 viability – qHTS for Inhibitors of TGF-b: Cytotox Counterscreen | HepG2 CAGA-GFP viability, ATP luminescence, 18 h | Potency, µM (top dose mostly 46.1 µM), without a hit: top-dose activity change, negative = cytotoxicity, hits mostly cytotoxic | 410,000 tested, 0.76% active | AID 588856, 2011; note: potency is the fitted concentration of half-maximal effect
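CellTiter-Glo luminescence gave cytotoxicity after 18 hours at 37 degrees C. The cells were HepG2 CAGA-GFP in 1% FBS DMEM, stimulated with 500 pg/mL TGF-beta after compound addition. %Activity was normalised to no-cell wells (complete cell-killing) and DMSO (no toxicity), and curves were fitted and classified.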
IL-1B inflam inh – qHTS for Inhibitors of Inflammasome Signaling: IL-1-beta AlphaLISA Primary Screen. THP-1 LPS/ATP IL-1B secretion, AlphaLISA, 16 h; stronger effect = lower value. activity change, % at 57.5 µM. 360,000 tested, 4.7% active. AID 743279, 2014; in the data active = activity change below about -50%; inconclusive = mostly about -30% to -49%; note: % is set by controls: 0 for no effect and ±100 for the full control effect
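Secreted IL-1B measured by AlphaLISA bead assay after 16 h compound exposure of THP-1 cells; compounds (final up to 57.5 uM) added 1 h before LPS (250 ng/mL) and ATP (1.25 mM) stimulation; lower signal means less secretion.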
TGFb SMAD3 inh – qHTS for Inhibitors of TGF-b. Potency, µM (highest dose often 46.1 µM), without a hit: at the top dose activity, negative = inhibition, actives largely listed as inhibitors. HepG2 CAGA-GFP TGF-b/SMAD3 reporter, GFP fluorescence, 18 h; TGF-beta stimulated, 500 pg/mL final. 410,000 tested, 1.2% active; note: potency is the fitted concentration of half-maximal effect; % is set by controls: 0 for no effect and ±100 for the full control effect; nearly all actives have a fitted effect of over 65% in size
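Using HEPG2 CAGA-GFP reporter cells at 1000 cells/well, we pinned test compounds, stimulated with recombinant TGF-beta (500 pg/mL final) and measured total well GFP after 18 h.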
HT1080 IDH1KD tx – qHTS for induction of synthetic lethality in tumor cells producing 2HG: qHTS for the HT-1080-IDH1KD cell line; HT-1080 IDH1 knockdown viability, ATP luminescence, 48 h; AID 686971, 2013; 360,000 tested, 2% active; Potency, µM (titrated, usually from 46.1 µM), for the others: at the highest dose activity, negative = toxicity, hits mostly cytotoxic;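 note: potency is the fitted concentration of half-maximal effect; 0% = DMSO wells and -100% = cell-free medium wells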
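Assay cells: HT-1080 with IDH1 knockdown, 750 per well, RPMI/5% FBS. Exposure: 48 h at 37 °C following 2 h pre-incubation. Read: CellTiter-Glo luminescence; fitted concentration-response, curve class assigned.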
HT1080NT lethal – qHTS for induction of synthetic lethality in tumor cells producing 2HG: qHTS for the HT-1080-NT fibrosarcoma cell line; 360,000 tested, 1.6% active; HT-1080-NT fibrosarcoma viability, CellTiter-Glo ATP luminescence, 48 h; Potency, µM (highest dose often 46.1 µM), inactives show at the top dose activity, negative = less viability, actives largely listed as cytotoxic; AID 686970, 2013;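 note: NT is the 2HG producing partner of a matched IDH1 knockdown line; potency is the fitted concentration of half-maximal effect; 0% = DMSO-treated cells and -100% = media-only wells without cells; nearly all actives have a fitted effect of over 55% in size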
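A 48-hour cytotoxicity screen used HT-1080-NT cells plated 2 hours before compound delivery. ATP-based CellTiter-Glo luminescence measured viability, normalized to DMSO and no-cell controls.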
Numbers without * were called inactive; ? = inconclusive; nt = not tested or not shown. Unless noted, calls come from the whole dose curve; as a rule, active = well fitted curve in the direction sought with a large enough effect; inconclusive = small, poorly fitted or top-dose-only effect, or another doubt; inactive = no such curve, though single readings can be large; an effect the other way counts as inactive or inconclusive.

SMILES | Giardia kill | HepG2 viability | IL-1B inflam inh | TGFb SMAD3 inh | HT1080 IDH1KD tx | HT1080NT lethal
O=C(O)CCc1ccc(-c2cccs2)n1-c1ccc(C(=O)O)cc1 | -8 | 14% | 2 | -17% | 7% | 0%
CCN(CC)C(=O)CCn1nc(-c2ccc(C)cc2)c2ccccc2c1=O | -13 | -21% | -3 | 1% | -12% | 1%
CCOC(=O)N1CCN(Cc2nc(N)nc(Nc3ccc(OC)cc3)n2)CC1 | -5 | -34% | -12 | -9% | ? | 5%
CCOC(=O)C(C)Sc1nnc(Cn2c(=O)sc3ccccc32)n1-c1ccccc1 (stereo not given) | -5 | 5% | -4 | -4% | -6% | 3%
COc1ccccc1C(=O)Nc1ccc2c(c1)nc(CCNC(=O)c1ccco1)n2C | -1 | -14% | -20 | ? | 4.6µM* | ?
CCc1ccc(/C=N/NC(=O)c2cc(C3CC3)nc3ccccc23)s1 | 25 | -23% | 111 | -7% | 1.8µM* | ?
CCCC1=Nc2cc(C(=O)NCCOC)ccc2Sc2ccccc21 | nt | 7% | nt | nt | nt | nt
COc1ccc(CNCc2cccc(Oc3ccccc3)c2)cc1 | -6 | -28% | -80* | -21% | ? | -22%
O=C1c2cccc3cc([N+](=O)[O-])cc(c23)C(=O)N1CCN1CCCC1 | -20 | -41% | -98* | 5µM* | 2.3µM* | ?
O=C(Cc1ccccc1)N1CCN(c2ccc([N+](=O)[O-])cc2)CC1 | -14 | -25% | 0 | -5% | -11% | -7%
COc1ccc(-n2cc(-c3ccccc3)c3c(=O)[nH]cnc32)cc1 | -7 | -14% | -82* | 9% | -13% | -3%
CCOc1cc(N2CCOCC2)c(OCC)cc1NC(=O)COC(=O)c1c(CC)noc1C | -3 | -12% | 19 | -1% | 16% | 0%
O=C(CCn1cnc2ccccc21)N/N=C/C=C/c1ccccc1 | -6 | -17% | -11 | 1% | 0% | 6%
O=C(C1CCN(S(=O)(=O)c2cccc3nsnc23)CC1)N1CC=C(c2ccccc2)CC1 | -7 | -27% | 8 | -18% | -16% | -7%
CC(=O)Nc1cnc(-c2ccccc2C(C)=O)cn1 | nt | 3% | 52 | 14% | ? | 11%
CCN(Cc1ccccc1)c1ccccc1 | 7 | -12% | -6 | -1% | 4% | 0%
O=C(NCCc1ccccc1)c1cc(Nc2ccccc2)nc2ccccc12 | nt | -12% | nt | -13% | nt | nt
Cc1cc(C)cc(N2C(=O)CC(Sc3ncn[nH]3)C2=O)c1 (stereo not given) | -9 | -8% | -3 | 0% | -2% | -8%
Cc1cc(C=C2C(=O)c3ccccc3C2=O)c(C)n1-c1cccc(C(=O)O)c1 | -10 | -39% | 16 | -16% | 1% | 4%
COc1cccc(C(NC(C)=O)c2nc(-c3ccccc3)cs2)c1 (stereo not given) | nt | -8% | -15 | 6% | 0% | 9%
CC(C)(C)CC(C)(C)N=C1Nc2cc(Cl)c(Cl)cc2N[C@]12C[C@H]1CCCC(=O)N3CC[C@@H](C2)[C@@H]13 | nt | -44% | nt | 7.1µM* | nt | nt
CCOC(=O)CSc1n[nH]c(NC(=O)c2ccc(F)cc2)n1 | -8 | -20% | 28 | -17% | -11% | 4%
Cc1noc(C)c1C(=O)OCC(=O)N(C)C1CCS(=O)(=O)C1 (stereo not given) | -11 | 2% | 0 | ? | 7% | 2%
O=C(Cc1cccc2ccccc12)NCC(=O)N1CCN(Cc2cccc(C(F)(F)F)c2)CC1 | -2 | -36% | -13 | 11µM* | -23% | -23%
BrC(=C\c1ccccc1)/C=N/n1cnnc1 | 8 | 2% | -13 | 26% | 21µM* | 16µM*
